JMJD2E inh – qHTS Assay for Inhibitors of Human Jumonji Domain Containing 2E (JMJD2E); Lysine-specific demethylase 4E (Homo sapiens), B2RXH2; JMJD2E catalytic domain, FDH-coupled NADH fluorescence (FDH is formaldehyde dehydrogenase); Potency, µM (highest dose often 57.1 µM), inactives show at the top dose activity change, negative = inhibition, usual class: inhibitors; hit rate 1.6% among 230,000; AID 2147, 2009; active means well fitted inhibition curve with a large enough effect, not every such curve was filed as active; inconclusive means small, poorly fitted or top-dose-only effect, or another doubt; inactive means no such curve, though single readings can be large or run the other way;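 further: potency means the concentration at half of the fitted maximal effect; 0% = wells with enzyme and -100% = buffer wells without enzyme; nearly all actives have a fitted effect of over 50% in size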
Tau fluor counter – Counterscreen qHTS for Inhibitors of Tau Fibril Formation, Fluorescence Polarization; hit rate 0.93% among 280,000; Potency, µM (series often up to 57.7 µM), inactives show top-dose activity change, negative = decrease; AID 1463, 2008; tau K18 P301L Alexa594 fluorescence, heparin fibrillization; further: potency means the concentration at half of the fitted maximal effect; nearly all actives have a fitted effect of over 55% in size
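Human K18 P301L tau (15 uM unlabeled plus 0.24 uM Alexa 594-labeled, final) in 100 mM sodium acetate pH 7 was mixed with compound and 20 uM heparin and incubated 6 hr at 37 C.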
PNC assembly inh – High Content Assay for Compounds that inhibit the Assembly of the Perinucleolar Compartment; PC3M PTB-GFP, PNC prevalence imaging, 16 h; hits give low values; activity change (PNC), negative = inhibition, % at 10 µM; hit rate 3.1% among 140,000;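 active means readout at or below -70, meaning at least 70% loss of cells showing the perinucleolar compartment, a nuclear body marking cancer cells; inconclusive means readout between -30 and a set limit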;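 further: plate controls were DMSO wells for no effect and camptothecin positive control wells for full effect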
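Compounds are pinned in duplicate onto adhered PC3M cells stably expressing GFP-tagged PTB and incubated 16 h at 37 C. Cells are then fixed, nuclei stained with Hoechst, and PNC-positive cells counted.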
Tau FP inhib – qHTS for Inhibitors of Tau Fibril Formation, Fluorescence Polarization; Microtubule-associated protein tau (Homo sapiens), P10636; K18 P301L tau heparin fibrillization, Alexa594 FP, 6 h; Potency, µM (series often up to 57.7 µM), without a hit: at the highest dose activity, negative = inhibition, hits mostly inhibitors; hit rate 0.39% among 280,000; AID 1468, 2008; further: potency means the concentration at half of the fitted maximal effect; nearly all actives have a fitted effect of over 55% in size
Target sequence (P10636 561-689 P618L limits assumed): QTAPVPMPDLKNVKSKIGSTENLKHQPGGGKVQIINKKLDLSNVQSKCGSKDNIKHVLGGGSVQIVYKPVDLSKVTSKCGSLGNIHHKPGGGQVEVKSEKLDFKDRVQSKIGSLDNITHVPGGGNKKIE
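Read-out: fluorescence polarization of Alexa 594-labeled tau (0.24 uM), 555 nm excitation, 632 nm emission. Mixtures held 15 uM unlabeled K18 P301L, compound and 20 uM heparin, pH 7 acetate buffer, incubated 6 hr at 37 C.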
Tau ThT inhib – qHTS for Inhibitors of Tau Fibril Formation, Thioflavin T Binding. AID 1460, 2008. hit rate 2.1% among 270,000. recombinant tau K18 P301L (four-repeat tau fragment), heparin-induced fibrillization, ThT fluorescence. Potency, µM (titrated, usually from 57.4 µM), for inactives: at the highest dose activity, negative = inhibition, usual class: inhibitors; further: potency means the concentration at half of the fitted maximal effect; nearly all actives have a fitted effect of over 55% in size
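In this qHTS, human K18 P301L tau is incubated with compound and heparin for 6 hr at 37 C, and Thioflavin T fluorescence then reports fibril load.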
NPSR antagonist – qHTS Assay for Antagonists of the Neuropeptide S Receptor: cAMP Signal Transduction; Q6W5P4; CHO-NPSR cells, cAMP TR-FRET, antagonist mode; Potency, µM (series often up to 38.3 µM), without a hit: at the top dose activity change, negative = inhibition, hits mostly inhibitors; hit rate 1% among 220,000; AID 1461, 2008; further: potency means the concentration at half of the fitted maximal effect; nearly all actives have a fitted effect of over 50% in size
Target sequence (Q6W5P4 whole entry, looked up): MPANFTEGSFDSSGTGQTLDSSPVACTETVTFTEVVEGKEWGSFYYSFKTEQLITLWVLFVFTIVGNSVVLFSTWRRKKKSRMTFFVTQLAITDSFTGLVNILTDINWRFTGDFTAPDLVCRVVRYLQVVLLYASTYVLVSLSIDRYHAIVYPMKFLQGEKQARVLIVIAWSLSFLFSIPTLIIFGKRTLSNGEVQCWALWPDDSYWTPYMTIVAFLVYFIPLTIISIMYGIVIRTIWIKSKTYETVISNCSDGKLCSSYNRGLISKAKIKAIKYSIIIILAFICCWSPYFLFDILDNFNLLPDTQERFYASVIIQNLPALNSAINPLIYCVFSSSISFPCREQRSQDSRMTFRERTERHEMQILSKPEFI
* hit, by the source's call; ! = not active in a repeat; [ ] = dose if it differs, or a comment. This is a sample that favours compounds with a hit; in the whole collection about 5.1% have one here. Unless noted, the call rests on the fitted dose curve; in most records, active means well fitted curve in the direction sought with a large enough effect; inconclusive means small, poorly fitted or top-dose-only effect, or another doubt; inactive means no such curve, though single readings can be large; an effect the other way counts as inactive or inconclusive. Unless noted, on the % scale 0 is the no-effect control and ±100 the full control effect.

How did CN(C)S(=O)(=O)c1cccc(NC(=S)Nc2cccc3cnccc23)c1 do in these assays?
JMJD2E inh: 28µM*; Tau fluor counter: -29%; Tau FP inhib: inconclusive; Tau ThT inhib: inconclusive; NPSR antagonist: 14%

What do the screens show for `CC(=O)OCC(=O)Nc1ccc(N=Nc2ccccc2)cc1`?
JMJD2E inh: -7%; Tau fluor counter: -22%; PNC assembly inh: -19; Tau FP inhib: 3%; Tau ThT inhib: 8.9µM*; NPSR antagonist: -19%[46.1 µM]

What do the screens show for `COC(=O)N1C2CC(=O)O[C@@H]3c4cc5c(cc4[C@]1(C)[C@@]3(Br)c1ccccc12)OCO5`?
JMJD2E inh: inconclusive; Tau fluor counter: 4%[11.6 µM]; Tau FP inhib: -1%[11.6 µM]; Tau ThT inhib: 9%[11.5 µM]

How did Cc1ccc(C)c(N2CCN(C(=O)CCS(=O)(=O)c3cc4c(cc3Cl)NC(=O)CO4)CC2)c1 do in these assays?
Tau fluor counter: -1%; Tau FP inhib: -2%; Tau ThT inhib: -2%

Results for Cc1ccc(S(=O)(=O)NC2(C(F)(F)F)NC(=O)N(C)C2=O)cc1 (stereo not given) ?
JMJD2E inh: 1%; Tau fluor counter: 0%; PNC assembly inh: -87*; Tau FP inhib: 3%; Tau ThT inhib: 10%; NPSR antagonist: 14%[46.1 µM]

Results for Cc1ccccc1NS(=O)(=O)c1ccc2[nH]cc(C(=O)N3CCCCC3)c(=O)c2c1 ?
Tau fluor counter: 5%; Tau FP inhib: 3%; Tau ThT inhib: 0%

How did Cc1cccc(OCCNc2cc(N3CCN(CCO)CC3)ccc2[N+](=O)[O-])c1 do in these assays?
JMJD2E inh: -5%; Tau fluor counter: inconclusive; PNC assembly inh: inconclusive; Tau FP inhib: -10%; Tau ThT inhib: 28µM*; NPSR antagonist: -21%[46.1 µM]

Results for Cc1cccc(N2CCN(C(=O)c3cnn(-c4ccc(F)cc4F)c3C3CCN(C(=O)OC(C)(C)C)CC3)CC2)c1C ?
Tau fluor counter: -8%; Tau FP inhib: 0%; Tau ThT inhib: -15%

What do the screens show for `COc1ccc2[nH]c(=O)c(CNc3ccccc3)cc2c1`?
JMJD2E inh: -1%; Tau fluor counter: -6%; PNC assembly inh: inconclusive; Tau FP inhib: inconclusive; Tau ThT inhib: -9%; NPSR antagonist: -13%[46.1 µM]

Results for COC(=O)c1ccc(COC(=O)C(CCS(C)(=O)=O)N2C(=O)c3ccccc3C2=O)cc1 (stereo not given) ?
JMJD2E inh: 9%; Tau fluor counter: 2%; PNC assembly inh: -104*; Tau FP inhib: 13%; Tau ThT inhib: 4%; NPSR antagonist: 17%

How did Cc1ccc(-n2nc(C)c3c(C(=O)NCc4ccc(F)cc4)cc(C)nc32)cc1 do in these assays?
Tau fluor counter: -21%; Tau FP inhib: inconclusive; Tau ThT inhib: -3%

Results for N#C/C(=C/c1ccc(-c2ccc(S(N)(=O)=O)cc2)o1)c1nc2ccccc2s1 ?
JMJD2E inh: 1%; Tau fluor counter: inconclusive; PNC assembly inh: inconclusive; Tau FP inhib: -4%; Tau ThT inhib: 11µM*; NPSR antagonist: -30%

What do the screens show for `COCc1cc(C)nc(OCC(=O)N/N=C/c2ccccc2O)c1C#N`?
JMJD2E inh: 25µM*; Tau fluor counter: 3%; Tau FP inhib: -3%; Tau ThT inhib: -1%; NPSR antagonist: 4%

How did Cn1cc(C(=O)NCCc2ccccc2)c(=O)c2cc(S(=O)(=O)N3CCCCCC3)ccc21 do in these assays?
Tau fluor counter: inconclusive; Tau FP inhib: -8%; Tau ThT inhib: 0%

How did COC(=O)c1cc(NC(=O)c2cc(-c3ccc(OC)cc3)oc2C(F)(F)F)ccc1N1CCOCC1 do in these assays?
JMJD2E inh: inconclusive; Tau fluor counter: 8.9µM*[quencher]; Tau FP inhib: inconclusive; NPSR antagonist: -15%

How did COc1c(O)ccc(/C=C(\C#N)c2nc3ccccc3[nH]2)c1[N+](=O)[O-] do in these assays?
JMJD2E inh: inconclusive; Tau fluor counter: inconclusive; PNC assembly inh: inconclusive; Tau FP inhib: 9%; Tau ThT inhib: 7.1µM*; NPSR antagonist: 2%

How did Cc1nc2nc(SCC(=O)NC3CCC(C)CC3)nn2c(C)c1Cc1ccccc1 (stereo not given) do in these assays?
Tau fluor counter: 7%; Tau FP inhib: 11%; Tau ThT inhib: -3%

How did CC1(C(=O)CSc2nc3ccccc3[nH]2)CCC(=O)O1 (stereo not given) do in these assays?
JMJD2E inh: 2%; Tau fluor counter: 4%; PNC assembly inh: -100*; Tau FP inhib: -2%; Tau ThT inhib: -8%; NPSR antagonist: -15%[46.1 µM]

Results for Oc1ccc(NCc2ccccc2OCc2ccccc2F)cc1 ?
JMJD2E inh: 5µM*; Tau fluor counter: 7.9µM*[quencher]; PNC assembly inh: 15; Tau FP inhib: 22µM*!; Tau ThT inhib: 16µM*; NPSR antagonist: inconclusive

Results for COc1ccc(/C=C/C(=O)NCCNC(=O)c2ccccc2)cc1OC ?
JMJD2E inh: inconclusive; Tau fluor counter: 0%; Tau FP inhib: -3%; Tau ThT inhib: -11%; NPSR antagonist: 2%

What do the screens show for `Cc1cc(NC(=O)c2ccccc2F)ccc1-c1nc2ccccc2s1`?
Tau fluor counter: -7%; Tau FP inhib: -9%; Tau ThT inhib: inconclusive

What do the screens show for `Cc1onc(-c2ccccc2Cl)c1C(=O)Nc1sc2c(c1C#N)CCC2`?
JMJD2E inh: 4%; Tau fluor counter: inconclusive; PNC assembly inh: -4; Tau FP inhib: inconclusive; Tau ThT inhib: 28µM*; NPSR antagonist: -8%[46.1 µM]

Results for CC(C)C(=O)NC(=S)Nc1ccc(S(=O)(=O)NC(C)(C)C)cc1 ?
JMJD2E inh: -1%; Tau fluor counter: -1%; PNC assembly inh: -107*; Tau FP inhib: -4%; Tau ThT inhib: -2%; NPSR antagonist: -16%[46.1 µM]

Results for CCCCC(=O)/C=C/n1c(=S)oc2ccccc21 ?
JMJD2E inh: 1%; Tau fluor counter: -7%; PNC assembly inh: -116*; Tau FP inhib: inconclusive; Tau ThT inhib: 14µM*; NPSR antagonist: -35%

Results for COc1ccc(S(=O)(=O)NCCc2cn3ccsc3n2)cc1 ?
Tau fluor counter: 5%; Tau FP inhib: 3%; Tau ThT inhib: 7%

Screens: PubChem, National Center for Advancing Translational Sciences (NCATS)
